In the library only some 0.89% were active in any assay of this set; here they are far more common.
RPL19A TOR yeast: RPL19A-GFP expression modulators in yeast, primary screen, cell-based, S. cerevisiae, multiplex flow cytometry, MLPCN; hit rate 0.3% among 330,000; S. cerevisiae RPL19A-GFP strain, 3 h; hits give low values; AID 2025, 2009; percent response vs DMSO, % at 10 µM;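 active = percent response vs DMSO below 50%; inconclusive = fewer than 70 events counted for the yeast strain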;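 also: median channel GFP fluorescence of the barcoded RPL19A-GFP strain; ratio of sample median GFP to plate DMSO average so 100% = DMSO; lower means less RPL19A-GFP as with rapamycin TOR inhibition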
CIT2 TOR yeast: modulators of CIT2-GFP expression in yeast, primary screen, S. cerevisiae, GFP fusion, multiplex flow cytometry, MLPCN library | S. cerevisiae CIT2-GFP strain, 3 h; 100 means same as DMSO wells | GFP response vs DMSO, % at 10 µM | hit rate 0.065% among 320,000;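 active = GFP response relative to DMSO above a set limit, near the screen mean plus 3 SD, cut at about 150% in these data; inconclusive = Fewer than 70 cells measured for a yeast strain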;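 also: ratio of well median GFP fluorescence to mean of DMSO wells on the plate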
MEP2 TOR yeast: modulators of MEP2-GFP levels in yeast, primary screen, S. cerevisiae, multiplex flow cytometry, MLPCN library. S. cerevisiae MEP2-GFP strain, 3 h; 100% = DMSO control level. GFP response vs DMSO, % at 10 µM. hit rate 0.51% among 330,000. AID 2016, 2009;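 active = GFP response versus DMSO above a set limit, roughly screen mean plus 3 SD, cut at about 180% in these data; inconclusive = fewer than 70 cells counted for a yeast strain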;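 also: median GFP fluorescence of the barcode-gated MEP2-GFP cells per well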
AGP1-GFP MLPCN: modulators of AGP1-GFP expression in yeast TOR pathway, primary screen, cell-based, multiplex flow cytometry, S. cerevisiae, MLPCN library; AID 2066, 2009; hit rate 0.02% among 320,000; GFP response vs DMSO, % at 10 µM; 3 h; GFP as percent of DMSO wells;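 active = GFP response relative to DMSO above a set limit, near screen average plus 3 SD, cut at about 150% in these data; inconclusive = fewer than 70 cells counted for the yeast strain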;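 also: median GFP channel fluorescence of the gated AGP1 strain per well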
LAP4-GFP MLPCN: modulators of LAP4-GFP expression in yeast, primary screen, S. cerevisiae, multiplex flow cytometry, MLPCN library; 3 h; median GFP as percent of DMSO wells; GFP response vs DMSO, % at 10 µM; hit rate 0.34% among 320,000;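 active = GFP response vs DMSO above a set limit, about the screen mean plus 3 SD, cut at about 150% in these data; inconclusive = under 70 cell events counted for the yeast strain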
An asterisk follows results filed as active; [ ] = dose if it differs, or a comment.

For O=C(/C=C/c1cccs1)N1CCCC1 the results were RPL19A TOR yeast 97, CIT2 TOR yeast 94, MEP2 TOR yeast 98, AGP1-GFP MLPCN 100 and LAP4-GFP MLPCN 94.
Screening COc1ccc(S(=O)(=O)Nc2ccc(C(F)(F)F)cc2)cc1OC returned RPL19A TOR yeast 62, CIT2 TOR yeast inconclusive, MEP2 TOR yeast 196*[may fluoresce violet], AGP1-GFP MLPCN inconclusive and LAP4-GFP MLPCN 79.
For COc1ccc(OCC(=O)NNC(=S)NC(=O)C2CC2)cc1 the results were RPL19A TOR yeast 110, CIT2 TOR yeast 92, MEP2 TOR yeast 107, AGP1-GFP MLPCN 99 and LAP4-GFP MLPCN 102.
Screening CCCCCCCCOc1ccc(C2OC34CCCCC3C(C#N)(C#N)C2(C#N)C(=N)O4)cc1 (stereo unspecified) returned RPL19A TOR yeast 49*[may fluoresce violet], CIT2 TOR yeast inconclusive, MEP2 TOR yeast 376*[may fluoresce violet], AGP1-GFP MLPCN 29 and LAP4-GFP MLPCN 84.
Screening C#CCOCCOCCOCCNc1nc(N2CCN(C(=O)[C@H](CCCCN)n3cc([C@@H](N)CC(C)C)nn3)CC2)nc(N2CCN(C(=O)[C@H](Cc3ccc(O)cc3)n3cc([C@@H](N)CC(C)C)nn3)CC2)n1 returned RPL19A TOR yeast 100, CIT2 TOR yeast 99, MEP2 TOR yeast 92, AGP1-GFP MLPCN 94 and LAP4-GFP MLPCN 113.
`CCCC(=O)N/C(N)=N/c1nc2ccccc2o1` gave RPL19A TOR yeast 86, CIT2 TOR yeast 78, MEP2 TOR yeast 97, AGP1-GFP MLPCN 88 and LAP4-GFP MLPCN 116.
Screening O=C(NC(=S)NNC(=O)c1ccccc1O)c1cccs1 returned RPL19A TOR yeast 110, CIT2 TOR yeast 91, MEP2 TOR yeast 100, AGP1-GFP MLPCN 96 and LAP4-GFP MLPCN 91.
Cc1ccc(NC(=O)c2cc(NC(=O)c3ccco3)ccc2N2CCCCC2)cc1 was read as RPL19A TOR yeast 27*[may fluoresce violet], CIT2 TOR yeast inconclusive, MEP2 TOR yeast 371*[may fluoresce violet], AGP1-GFP MLPCN inconclusive and LAP4-GFP MLPCN 90.
`COc1cc(/C=N/NC(=O)C(=O)NCc2ccco2)cc(Cl)c1O` gave RPL19A TOR yeast 51, CIT2 TOR yeast inconclusive, MEP2 TOR yeast 178*[may fluoresce violet], AGP1-GFP MLPCN inconclusive and LAP4-GFP MLPCN 68.
For CN1CCSc2ccc(C(=O)NCc3ccccc3F)cc21 the results were RPL19A TOR yeast 100, CIT2 TOR yeast 90, MEP2 TOR yeast 106, AGP1-GFP MLPCN 91 and LAP4-GFP MLPCN 121.
Screening CCCc1nnc(NC(=O)c2ccc([N+](=O)[O-])cc2)s1 returned RPL19A TOR yeast 56, CIT2 TOR yeast inconclusive, MEP2 TOR yeast 214*[may fluoresce violet], AGP1-GFP MLPCN inconclusive and LAP4-GFP MLPCN 77.
For C#CCOCCOCCOCCNc1nc(N2CCN(C(=O)CCCCCCCCCCNC(=O)[C@H](CO)n3cc(CCCCCN)nn3)CC2)nc(N2CCN(C(=O)CCCCCCCCCCNC(=O)[C@H](CCCN=C(N)N)n3cc(C[C@@H](C)CC)nn3)CC2)n1 the results were RPL19A TOR yeast 72, CIT2 TOR yeast 94, MEP2 TOR yeast 97, AGP1-GFP MLPCN 98 and LAP4-GFP MLPCN 162*.
CCCc1cc(=O)oc2cc(C)cc(OCC(=O)Nc3ccc(CN4CCOCC4)cc3)c12 was read as RPL19A TOR yeast 28*[may fluoresce violet], CIT2 TOR yeast inconclusive, MEP2 TOR yeast 271*[may fluoresce violet], AGP1-GFP MLPCN inconclusive and LAP4-GFP MLPCN 61.
CCOc1cc(/C=C\c2nc(O)c([N+](=O)[O-])c(=O)[nH]2)ccc1OC(C)C was read as RPL19A TOR yeast 53, CIT2 TOR yeast inconclusive, MEP2 TOR yeast 607*[may fluoresce violet], AGP1-GFP MLPCN inconclusive and LAP4-GFP MLPCN 66.
COc1ccc(/C=C2\N=C(C)OC2=O)cc1OC was read as RPL19A TOR yeast 85, CIT2 TOR yeast 66, MEP2 TOR yeast 79 and AGP1-GFP MLPCN 63.
`Cc1cc(O)c(C(C)C)cc1NC(=O)c1cccc(Cl)c1` gave RPL19A TOR yeast 100, CIT2 TOR yeast 93, MEP2 TOR yeast 103, AGP1-GFP MLPCN 100 and LAP4-GFP MLPCN 96.
`O=C1Nc2ccc(Br)cc2/C1=C/C1CC=CCC1` (stereo unspecified) gave RPL19A TOR yeast 79, CIT2 TOR yeast 97, MEP2 TOR yeast 91, AGP1-GFP MLPCN 90 and LAP4-GFP MLPCN 192*.
For COc1cc(S(=O)(=O)N2CCOCC2)ccc1NC(=O)c1cc2c(s1)CCC2 the results were RPL19A TOR yeast 39*[may fluoresce violet], CIT2 TOR yeast inconclusive, MEP2 TOR yeast 233*[may fluoresce violet], AGP1-GFP MLPCN 17 and LAP4-GFP MLPCN 96.
`CCC1CCC/C1=N\NC(=O)c1ccoc1C` (stereo unspecified) gave RPL19A TOR yeast 115, CIT2 TOR yeast 92, MEP2 TOR yeast 104, AGP1-GFP MLPCN 95 and LAP4-GFP MLPCN 74.
For C=CCOc1ccc(/C(O)=C2/C(=O)C(=O)N(CCCN3CCOCC3)C2c2ccccc2)cc1 (stereo unspecified) the results were RPL19A TOR yeast 29*[may fluoresce violet], CIT2 TOR yeast inconclusive, MEP2 TOR yeast 316*[may fluoresce violet], AGP1-GFP MLPCN inconclusive and LAP4-GFP MLPCN 89.
For CCOc1cc2[nH]c(=O)n(CCCCCC(=O)NCc3ccco3)c(=O)c2cc1OCC the results were RPL19A TOR yeast 61, CIT2 TOR yeast inconclusive, MEP2 TOR yeast 190*[may fluoresce violet], AGP1-GFP MLPCN 20 and LAP4-GFP MLPCN 92.
`Cc1ccccc1NC(=O)N1CCNC(=O)C1CC(=O)Nc1cc(Cl)ccc1Cl` (stereo unspecified) gave RPL19A TOR yeast 94, CIT2 TOR yeast 159*[may fluoresce green], MEP2 TOR yeast 109, AGP1-GFP MLPCN 118 and LAP4-GFP MLPCN 103.
`COc1ccc(S(=O)(=O)N2CCOCC2)cc1Cl` gave RPL19A TOR yeast 54, CIT2 TOR yeast inconclusive, MEP2 TOR yeast 299*[may fluoresce violet], AGP1-GFP MLPCN 24 and LAP4-GFP MLPCN 94.
`C#CCNC(=O)C1=C[C@@H](c2ccc(Br)cc2)[C@H](CCCO)[C@@H](OCC)O1` gave RPL19A TOR yeast 96, CIT2 TOR yeast 102, MEP2 TOR yeast 105, AGP1-GFP MLPCN 105 and LAP4-GFP MLPCN 94.
`O=c1[nH]c(NCc2ccccc2)nc2c1CCC2` gave RPL19A TOR yeast 97, CIT2 TOR yeast 97, MEP2 TOR yeast 99, AGP1-GFP MLPCN 98 and LAP4-GFP MLPCN 100.
`CN(C)c1ccc(/C=C/c2cc[n+]([O-])cc2)cc1` gave RPL19A TOR yeast 102, CIT2 TOR yeast 108, MEP2 TOR yeast 130, AGP1-GFP MLPCN 104 and LAP4-GFP MLPCN 109.
COc1ccc(NC(=O)N(C)C[C@H]2Oc3ccc(NC(=O)c4ccncc4)cc3C(=O)N([C@H](C)CO)C[C@@H]2C)cc1 was read as RPL19A TOR yeast 96, CIT2 TOR yeast 92, MEP2 TOR yeast 96, AGP1-GFP MLPCN 94 and LAP4-GFP MLPCN 102.
Screening Cc1ccc2nc(C)c(CN3CCN(c4ccc([N+](=O)[O-])cc4Cl)CC3)n2c1 returned RPL19A TOR yeast 102, CIT2 TOR yeast 95, MEP2 TOR yeast 104, AGP1-GFP MLPCN 92 and LAP4-GFP MLPCN 85.
Screening Cc1occc1-c1nnc(-c2cc([N+](=O)[O-])cc([N+](=O)[O-])c2)o1 returned RPL19A TOR yeast 79, CIT2 TOR yeast 70, MEP2 TOR yeast 99, AGP1-GFP MLPCN 90 and LAP4-GFP MLPCN 172*.

Assay outcomes: PubChem, NMMLSC
